CYP2C19 inhib: human CYP2C19 inhibition | CYP2C19 Supersomes, luciferin-H EGE luminescence, 30 min | 21% of 96,000 active | P33261 | inhibition, % at 5 µM | AID 778;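 active means CYP2C19 inhibition above a set limit at 5 µM in the primary screen, cut at about 50% in these data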
CYP2C9 inhib: inhibitors of human CYP2C9; P11712; CYP2C9 Supersomes, luciferin-H conversion, luminescence; inhibition, % at 5 µM; 20% of 96,000 active; AID 777;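 active means blocking of liver enzyme CYP2C9 beyond about 50% at 5 µM, limit read from the data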
Target sequence (P11712 whole entry, looked up): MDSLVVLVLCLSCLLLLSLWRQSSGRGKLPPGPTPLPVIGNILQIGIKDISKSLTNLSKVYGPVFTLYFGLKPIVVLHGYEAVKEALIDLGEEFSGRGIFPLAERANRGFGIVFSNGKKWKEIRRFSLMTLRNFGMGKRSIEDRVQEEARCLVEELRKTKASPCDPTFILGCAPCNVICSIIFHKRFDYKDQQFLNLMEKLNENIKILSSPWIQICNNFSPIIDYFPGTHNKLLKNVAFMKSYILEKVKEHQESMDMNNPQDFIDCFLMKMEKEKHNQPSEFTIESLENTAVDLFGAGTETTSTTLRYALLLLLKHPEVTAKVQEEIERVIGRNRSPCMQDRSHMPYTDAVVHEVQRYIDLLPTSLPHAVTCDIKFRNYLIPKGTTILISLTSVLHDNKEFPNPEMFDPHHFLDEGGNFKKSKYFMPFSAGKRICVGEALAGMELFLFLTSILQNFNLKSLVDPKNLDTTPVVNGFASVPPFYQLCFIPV
CYP2C9 act: activators of human CYP2C9; recombinant CYP2C9, luciferin-H conversion, luminescence; stronger effect = higher value; factor 1 = untreated enzyme, 0 = blocked; activation factor at 5 µM; AID 1024; 1.4% of 96,000 active; P11712;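 active means activation factor of 2 or more for CYP2C9 at a 5 µM dose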
PLAP act: activates human placental alkaline phosphatase; AID 696; purified PLAP enzyme, luminescent substrate read-out; stronger effect = higher value; activation fold at 20 µM; 1.2% of 96,000 active; P05187; in the data active means activation fold above about 2
CYP2C19 activ: increases human CYP2C19 enzyme activity | P33261 | recombinant CYP2C19, luciferin-H EGE luminescence; stronger effect = higher value; 0 = fully inhibited enzyme, 1 = untreated enzyme | activation factor at 5 µM | 96,000 tested, under 10 active | AID 1025;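 active means activation factor of at least 2 at 5 µM in the primary screen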
Each line names hits and unclear results; the compound was inactive in the other large screens. In the library only some 31% were active in any assay of this set; here they are far more common.

CCSc1nnc(NC(=O)NC(CC)(C(F)(F)F)C(F)(F)F)s1	none
O=C(CNS(=O)(=O)c1cccs1)Nc1ccc2c(c1)OCCO2	none
Cc1nnc(SCC(=O)NCc2ccccc2)[nH]c1=O	none
CCc1ccc(CNc2ccc(O)cc2)cc1	CYP2C19 inhib 82.2
CCc1ccc2oc(=O)cc(CN3CCOCC3)c2c1	CYP2C19 inhib 65
CCOC(=O)c1cc(C(=O)OCC)c2cc(Br)ccc2n1	CYP2C9 inhib 64
O=C(NCc1ccc2c(c1)OCO2)c1nn2cccnc2c1Cl	none
Cn1c(SCCSc2nnc(-c3ccccc3)n2C)nnc1-c1ccccc1	none
CC(=O)N1CCC2(CC1)C(C#N)=C(N)Oc1n[nH]c(C)c12	none
CCOC(=O)N1CCN(C(=O)c2csc3c2CCCCC3)CC1	CYP2C19 inhib 55.1, CYP2C9 inhib 76.5
Cn1c2ccccc2c2ncn(CCC3=CCCCC3)c(=O)c21	CYP2C19 inhib 71, CYP2C9 inhib 84
CCN(CC)Cc1c(O)ccc2c(=O)c(Oc3ccccc3OC)coc12	none
O=C(O)[C@H]1CCCC[C@H]1C(=O)NCCc1ccccc1	none
CC1CCCCC1NS(=O)(=O)c1ccc(S(=O)(=O)N2CCCC2)cc1 (stereo not given)	CYP2C19 inhib 79.3, CYP2C9 inhib 79.4
O=C(NCCCc1ccccc1)c1ccc(Br)o1	CYP2C19 inhib 96, CYP2C9 inhib 51
CC(=O)Cc1ccccc1OC(=O)c1ccco1	none
COc1cc(C2C(C#N)=C(N)Oc3n[nH]c(C)c32)ccc1OC(=O)c1ccccc1 (stereo not given)	none
Cc1cccc(-c2onc3ccc(C4(C)OCCO4)cc23)c1	CYP2C19 inhib 88, CYP2C9 inhib 93
CCCC(=O)Nc1ccc(C(=O)/C=C/c2ccc(SC)cc2)cc1	CYP2C19 inhib 50, CYP2C9 inhib 73
CC(=O)c1c(C)[nH]c(C(=O)OCC(=O)N2CCc3ccccc32)c1C	none
C=CCn1c(SCC(=O)Nc2c(C)n(C)n(-c3ccccc3)c2=O)nc2sc(C)c(-c3ccccc3)c2c1=O	none
COc1c(N)c2ccccc2[nH]c1=O	none
CCC(Sc1ncccc1C(=O)OC(C)C)C(=O)N1CCOCC1 (stereo not given)	none
O=C(O)c1ccc(Oc2cccc([N+](=O)[O-])c2)cc1C(=O)O	none
CCCc1cc(C(=O)NCc2cccs2)no1	CYP2C19 inhib 74
O=C(O)CCC(=O)Nc1ccc(C(=O)OC2CCCCC2)cc1	none
Cc1ccccc1N1C(=O)C(Cl)=C(N2CCN(c3ccccc3)CC2)C1=O	none
Cc1nnc(SCC(=O)Nc2ccc(Br)cn2)[nH]c1=O	none
CCC(=O)c1cccc2c1N=CC1=C(CC(C)(C)CC1=O)N2	CYP2C9 inhib 55
CCOC(=O)c1c(C)sc2c1N(C(=O)CN1CCOCC1)c1cc(Cl)ccc1S2	none
N#Cc1cnn(-c2ncnc3sc(-c4ccccc4)cc23)c1N	none
CCN(CC)CCNc1nc(-c2ccccc2)nnc1C(F)(F)F	none
C=CCn1c(=O)c2ccccc2n2c(SCC(=O)c3ccccc3)nnc12	CYP2C19 inhib 82, CYP2C9 inhib 71
N/C(=N\OC(=O)C1CCCCC1)c1cccc([N+](=O)[O-])c1	none
CN1CCN(CCN2CCn3c2nc2ccccc23)CC1	none
COc1cccc(/C(C#N)=C/c2c(-c3ccc(Cl)cc3)nc3c(C)cccn23)c1	CYP2C19 inhib 55, CYP2C9 inhib 70
O=C(CCc1c[nH]c2ccccc12)NC1CC1	none
Cc1ccc(N2CC(C(=O)OCc3ccccc3)CC2=O)cc1 (stereo not given)	none
CCOc1ccc(C2c3c(oc4cc(C)c(C)cc4c3=O)C(=O)N2CCCN(C)C)cc1OC (stereo not given)	CYP2C9 inhib 56
Cc1ccc(-c2nc3cnccn3c2Nc2ccc3c(c2)OCCO3)o1	CYP2C19 inhib 87, CYP2C9 inhib 72
CC(c1nnc(SCC(=O)Nc2ccc3[nH]c(=O)[nH]c3c2)n1Cc1ccccc1)N(C)C (stereo not given)	none
O=C(Cn1c(-c2cscn2)nc2ccccc21)Nc1cc(F)ccc1F	CYP2C19 inhib 64
CCn1c(C2CC(=O)N(c3ccc(C)c(C)c3)C2)nc2ccccc21 (stereo not given)	CYP2C19 inhib 53
COc1ccccc1C1(CC(=O)Nc2nccs2)CCOC(C(C)C)C1 (stereo not given)	CYP2C19 inhib 92, CYP2C9 inhib 67
COC(=O)c1nc(NC(=O)C(C)C)n[nH]1	none
O=c1c2nnn(Cc3ccc(Cl)cc3)c2ncn1Cc1ccc(F)cc1	none
CCOC(=O)c1c(C)c(C(=O)NCc2ccc3c(c2)OCO3)c(C)n1C	CYP2C9 inhib 60
Cc1cnc(C(=O)Nc2cccc3cccnc23)cn1	none
CC(=O)C1=C(C)NC(SCC(N)=O)=C(C#N)C1c1sccc1C (stereo not given)	none
Cc1cc(C)cc(OCC(=O)N(Cc2cccs2)C2CCS(=O)(=O)C2)c1 (stereo not given)	CYP2C19 inhib 82, CYP2C9 inhib 54
Cc1ccc(NC(=O)N(Cc2ccco2)Cc2cc3cc(C)cc(C)c3nc2Cl)cc1	CYP2C9 inhib 50
CCOC(=O)CSCC(=O)Nc1ccc(S(=O)(=O)N2CCCCC2)cc1	CYP2C19 inhib 77, CYP2C9 inhib 88
CCOC(=O)CC1C(=O)NCCN1C(=O)Nc1ccc(Cl)cc1 (stereo not given)	none
COCCNC(=O)C1CCC(Cn2c(=S)[nH]c3ccccc3c2=O)CC1 (stereo not given)	CYP2C19 inhib 53, CYP2C9 inhib 61
O=C(NCC(=O)N(c1ccc(F)cc1)C(C(=O)NCC1CCCO1)c1ccccc1)c1ccco1 (stereo not given)	none
Cn1c(SCc2ccccc2Cl)nc2ccccc21	CYP2C19 inhib 73.1
Cc1ccc(-c2nc3cnccn3c2Nc2ccc3c(c2)OCO3)cc1	CYP2C19 inhib 78, CYP2C9 inhib 86
Cn1c(C(=O)N2CCN(C(=O)c3ccco3)CC2)cc2c(=O)n(C)c3ccccc3c21	CYP2C19 inhib 53
COc1ccc(/C=N/Nc2ccccc2)cc1Cn1nc(C)c([N+](=O)[O-])c1C	CYP2C19 inhib 72, CYP2C9 inhib 50
CC(=O)C1=C(O)C(=O)N(Cc2ccco2)C1c1ccc2c(c1)OCO2 (stereo not given)	none
O=c1c2ccccc2nc(-c2ccccc2)n1CCCN1CCOCC1	none
COc1ccc(C(=O)Nc2ccccc2NC(=O)c2ccco2)cc1OC	none
CCOC(=O)C(C(=O)Nc1nc2ccccc2s1)C1CCCCC1 (stereo not given)	CYP2C9 inhib 91.9
Cc1nnc(SCc2cnc(-c3ccccc3)o2)[nH]c1=O	none
CC(C)c1[nH]nc2c1C(c1ccc(OC(=O)c3ccco3)cc1)C(C#N)=C(N)O2 (stereo not given)	CYP2C19 inhib 74, CYP2C9 inhib 73
CCN(CC)C(=S)SCC(=O)Nc1ccc(F)cc1	none
COc1ccccc1NC(=S)NCc1ccco1	CYP2C19 inhib 64
COc1ccc(-n2nc(C(=O)NCC(=O)NCC3CCCO3)c3ccccc3c2=O)cc1Cl (stereo not given)	CYP2C9 inhib 60
CC12CCC(C(=O)N3CCN(C(c4ccccc4)c4ccccc4)CC3)(OC1=O)C2(C)C (stereo not given)	CYP2C9 inhib 86
O=c1cc(-c2ccccc2)nc2nc(-c3ccco3)[nH]n12	CYP2C9 inhib 52
OC(CCCCN1CCCCC1)c1ccccc1 (stereo not given)	none
Cc1ccccc1CS(=O)(=O)Cc1ccc(C(=O)NCc2cccnc2)o1	CYP2C19 inhib 78.5
